# Measured values from PubChem BioAssay (NCATS).
# “And” between values parts separate entries of the source, which are not always exact repeats. Equal values may be shown once. Records with an inconclusive call do not appear. Some compounds were tested as several samples or in several runs, with calls that do not always agree. The source made the active and inactive calls. Unless noted, calls come from the whole dose curve; as a rule, active = well fitted curve in the direction sought with a large enough effect; inconclusive = small, poorly fitted or top-dose-only effect, or another doubt; inactive = no such curve, though single readings can be large; an effect the other way counts as inactive or inconclusive.
# Assays:
# [1] = Primary qHTS for inhibitors of nuclear receptor binding SET domain protein 2 (NSD2) in an isogenic RCH-ACV NSD2 p.E1099K mutant (9B) (AID 1645876); note: nearly all actives have a fitted effect of over 70% in size; note: potency is the fitted concentration of half-maximal effect
# [2] = Primary qHTS for inhibitors of nuclear receptor binding SET domain protein 2 (NSD2) in an RCH-ACV wild type WT cells (2C) (AID 1645877); note: nearly all actives have a fitted effect of over 70% in size; note: potency is the fitted concentration of half-maximal effect
# [3] = biological target: Glutathione peroxidase 1 (Homo sapiens) (UniProt P07203); experiment: Primary qHTS Assay for Inhibitors of Recombinant Selenoprotein Glutathione Peroxidase 1 (GPX1) (AID 1845191); note: nearly all actives have a fitted effect of over 65% in size
# Sequence of Glutathione peroxidase 1 (Homo sapiens) (P07203 whole entry, looked up): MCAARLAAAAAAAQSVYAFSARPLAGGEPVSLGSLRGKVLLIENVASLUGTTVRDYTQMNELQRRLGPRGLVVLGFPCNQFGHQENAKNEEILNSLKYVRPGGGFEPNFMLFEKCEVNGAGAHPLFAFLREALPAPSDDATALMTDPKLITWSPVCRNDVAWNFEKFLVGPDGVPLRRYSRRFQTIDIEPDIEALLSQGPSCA
# Outline: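 NADPH consumption tracked by fluorescence at 340/450 nm between t=0 and t=15 min, room temperature. Final mix: 10 nM GPX1, 100 nM glutathione reductase, 1 mM GSH, 0.5 mM NADPH, 0.5 mM cumene hydroperoxide, 0.01% BSA; 30 min compound–enzyme preincubation.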
# [4] = biological target: Phospholipid hydroperoxide glutathione peroxidase GPX4 (Homo sapiens) (UniProt P36969); experiment: Primary qHTS Assay for Inhibitors of Recombinant Selenoprotein Glutathione Peroxidase 4 (GPX4) (AID 1845192); note: nearly all actives have a fitted effect of over 65% in size
# Sequence of Phospholipid hydroperoxide glutathione peroxidase GPX4 (Homo sapiens) (P36969 whole entry, looked up): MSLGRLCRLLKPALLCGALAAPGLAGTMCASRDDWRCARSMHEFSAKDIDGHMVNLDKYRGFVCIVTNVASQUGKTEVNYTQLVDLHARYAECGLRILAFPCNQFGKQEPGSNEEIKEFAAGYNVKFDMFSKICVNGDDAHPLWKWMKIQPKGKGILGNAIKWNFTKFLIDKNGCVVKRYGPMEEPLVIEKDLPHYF
# Outline: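 NADPH consumption followed by fluorescence at 340/450 nm, t=0 and after 15 min at room temperature. Reaction started with cumene hydroperoxide (0.5 mM final) after 30 min compound–GPX4 preincubation; final 200 nM GPX4, 100 nM GR, 1 mM GSH, 0.5 mM NADPH.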
# [5] = qHTS drug screen for cell cycle checkpoint inhibitors in PARPi-resistant BRCA-mutant ovarian cancer cell lines. (AID 1963452; calls by dose curve; note: potency is the fitted concentration of half-maximal effect); conditions: PEO1/OlaR viability, CellTiter-Glo luminescence, 96 h; for Z-AUC: stronger effect = lower value
# Outline: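 PEO1, PEO4 and PEO1/OlaR ovarian cancer cells, 600 per well, exposed 96 h at 37C to a dilution series. Viability read by CellTiter-Glo luminescence, normalized to DMSO and empty wells; activity summarized as Z-AUC.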
# [6] = NCATS anti-infectives library activity on HEK293 viability as a counter-qHTS vs the C. elegans viability qHTS (AID 1745854);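 note: HEK293 cells exposed to compounds for 24 hr before the viability read; % is set by controls: 0 for no effect and ±100 for the full control effect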
# Outline: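 Counter-screen for cytotoxicity: HEK293, 24 hr, 37C, compounds up to 41.7 uM final (a dilution series, 1:5). Readout CellTiter-Glo luminescence, 10 min RT. Digitonin control, 83.3 uM final.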
# [7] = measured here: PEO1 parental Z-AUC
SMILES,Potency [1],Potency [2],Potency [3],Potency [4],Z-AUC [5],"Z-AUC [5, 7]",Z-AUC ([5]; measured here: PEO4 Z-AUC),outcome [6],Potency [5]
COc1cc(N2CCN(C)CC2)ccc1Nc1ncc2c(n1)N(C)c1ccccc1C(=O)N2,16.6 µM (active),16.6 µM (active),inactive,inactive,-0.466 (inactive),-0.178,0.52,,
C[C@H](NC(=O)c1c(N)nn2cccnc12)c1cc2cccc(C#Cc3cnn(C)c3)c2c(=O)n1-c1ccccc1,1.62 µM (active),3.62 µM (active),inactive,inactive,-0.378 (inactive),0.564,0.799,,
[O-][n+]1cccc(-c2nc3c(Cl)cccc3cc2[C@@H](Nc2ncnc3cccnc23)C(F)(F)F)c1,0.263 µM (active),0.468 µM (active),inactive,inactive,-0.846 (inactive),0.42,0.695,,
[2H]C([2H])([2H])C(O)([C@@H](C)/C=C/[C@@H](C)[C@H]1CC[C@H]2/C(=C/C=C3C[C@@H](O)C[C@H](O)C3)CCC[C@]12C)C([2H])([2H])[2H],inactive,inactive,inactive,inactive,1.18 (inactive),0.263,0.327,,
Cc1ccc(Nc2nnc(Cc3ccncc3)c3ccccc23)cc1Br,14.8 µM (active),13.2 µM (active),inactive,inactive,0.372 (inactive),0.414,-0.215,,
COc1cc(OC)cc(N2CCN(C(=O)Nc3nc4cc(F)ccc4nc3OC)CC2)c1,20.9 µM (active),26.3 µM (active),inactive,inactive,-0.785 (inactive),-0.317,0.136,,
COc1ccc(S(=O)(=O)N2CCc3cccc(-c4ccncc4)c32)cc1,0.833 µM (active),0.934 µM (active),inactive,inactive,-1.73 (inactive),-1.49,-1.55,,
C[C@]1(C(=O)N(CCCC(=O)O)Cc2cccc(Cl)c2)CCN1C(=O)c1csc2ccccc12,inactive,inactive,inactive,inactive,0.897 (inactive),0.571,0.835,,
c1ccc2c(-c3cnn4cc(-c5ccc(OCCN6CCOCC6)cc5)cnc34)ccnc2c1,3.62 µM (active),3.23 µM (active),inactive,inactive,-1.41 (inactive),-1.08,-0.99,,
Cc1ccc(Nc2cc(N[C@@H]3CCCC[C@@H]3N)nnc2C(N)=O)nc1C,1.05 µM (active),0.934 µM (active),inactive,inactive,-0.241 (inactive),-0.11,0.345,,
Cc1ccc([C@@H]2O[C@H](CO)[C@@H](O)[C@H](O)[C@H]2O)cc1Cc1ccc(-c2ccc(F)cc2)s1,23.5 µM (active),20.9 µM (active),inactive,inactive,-0.931 (inactive),-1.18,-1.2,,
CCN1C(=O)N2Cc3cc(OC)cc(OC)c3[C@@H](C)C=C2C12CCN(Cc1cc(C)cc(C)c1)CC2,,18.6 µM (active),inactive,inactive,-1 (inactive),-1.06,-1.16,,
Cc1ccc(C(=O)OCc2ccc([C@@H](CN)C(=O)Nc3ccc4cnccc4c3)cc2)c(C)c1,4.07 µM (active),3.62 µM (active),,inactive,-1.52 (inactive),-0.919,-0.26,,
CC(/C=C/[C@@H]1C[C@]1(C)c1ccc2c(c1)C(C)(C)CCC2(C)C)=C\C(=O)O,inactive,inactive,inactive,,-0.0414 (inactive),0.571,0.122,,
O=C(O)CNC(=O)c1ncc(-c2cccc(Cl)c2)cc1O,,inactive,inactive,,-0.0287 (inactive),0.803,0.828,,
Cc1c(CN2CCC(Nc3ncnc4sc(CC(F)(F)F)cc34)CC2)ccc2c1cc(C#N)n2Cc1cn[nH]c1,,3.32 µM (active),inactive,inactive,-0.417 (inactive),-0.643,-0.075,,
COc1ccc2c(c1)[C@@H]1C[C@]1(C(=O)N1[C@@H]3CC[C@H]1CN(C)C3)Cn1c-2c(C2CCCCC2)c2ccc(C(=O)NS(=O)(=O)N(C)C)cc21,20.6 µM (active),,,,,,,inactive,
CC(C)(C)S(=O)(=O)c1ccc2nccc(Nc3n[nH]c4ccc(F)cc34)c2c1,13.2 µM (active),,inactive,inactive,-0.44 (inactive),-0.407,-0.499,,
CCCCCCCOc1ccc(CCC(N)(CO)CO)cc1C(F)(F)F,11.8 µM (active),10.5 µM (active),,inactive,-0.8 (inactive),-1.22,-1.35,,
CN[C@H]1CN(c2ccc3c(=O)c(C(=O)O)cn(-c4nccs4)c3n2)C[C@@H]1OC,0.135 µM (active),0.0762 µM (active),inactive,inactive,-0.941 (inactive),-1.7 and -1.57,-1.25 and -1.14,,1.59 µM (active)
